The record followed here is PubChem BioAssay.

Each structure is given as a SMILES string. A number with no mark means an inactive call. How the calls were made is not given here.

The assay has as its target Pantothenate synthetase (Mycobacterium tuberculosis (strain ATCC 25618 / H37Rv)) (UniProt P9WIL5). Put plainly: Recombinant Mtb pantothenate synthetase (PanC) inhibitors, coupled enzyme, confirmatory (AID 375).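 Further: 0% = full reaction with vehicle and 100% = no enzyme background.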 The settings on record: coupled enzyme assay; at 10 µM, hits give high values.

Sequence of Pantothenate synthetase (Mycobacterium tuberculosis (strain ATCC 25618 / H37Rv)) (P9WIL5 whole entry, looked up): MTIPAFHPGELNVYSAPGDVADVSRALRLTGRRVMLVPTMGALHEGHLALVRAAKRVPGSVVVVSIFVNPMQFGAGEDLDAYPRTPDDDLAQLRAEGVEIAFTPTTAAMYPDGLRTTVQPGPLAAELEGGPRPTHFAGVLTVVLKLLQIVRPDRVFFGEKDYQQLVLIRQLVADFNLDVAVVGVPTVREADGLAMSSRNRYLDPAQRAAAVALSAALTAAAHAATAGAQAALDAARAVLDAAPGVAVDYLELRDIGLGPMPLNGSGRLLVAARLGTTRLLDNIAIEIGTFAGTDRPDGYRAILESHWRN

In the case of `CCOC(=O)c1cccc(NC(=O)C2CCN(S(=O)(=O)c3cccs3)CC2)c1`, the inhibition is 0%.

Consider `CCOC(=O)CNC(=O)CSc1nc(N)cc(N)n1`, for which the inhibition was 1%.

Take `O=C(CCC(=O)OCC(=O)c1ccccc1)NC1CCCCC1`: the inhibition was 2%.

In the case of `O=C(CSCc1n[nH]c(=O)[nH]1)NCCOc1cccc(Oc2ccccc2)c1`, the inhibition was 1%.

With `CCOC(=O)N1CCN(C(=O)c2ccc3c(=O)n(Cc4ccc(OC)cc4)c(=S)[nH]c3c2)CC1`, the inhibition is 4%.

On to `O=C(Nc1ccccc1C(F)(F)F)c1cc(S(=O)(=O)N2CCOCC2)ccc1F`, for which the inhibition is 0%.

As for `COCC(=O)n1nc(NCc2ccc(OC)cc2)nc1NCc1ccc(OC)cc1`, the inhibition is 0%.

`COc1ccc(Cn2nnnc2C(c2ccccn2)N2CCN(c3cc(Cl)ccc3C)CC2)cc1` (stereo not drawn): the inhibition is 0%.

In the case of `CCOC(=O)N1CCC(O)(c2cc(C)c(C)cc2C)CC1`, the inhibition is 3%.

As for `Cc1ccccc1-n1c(Cn2c(=O)sc3ccccc32)nnc1SCC(=O)N1CCCC1`, the inhibition is 8%.

On to `Cc1csc(NC(=O)CCCSc2nc3ccccc3s2)n1`, for which the inhibition is 0%.

Turning to `COc1ccc(CNc2nc3nc(C)cc(C)n3n2)cc1OC`, the inhibition is 1%.

Take `CCOC(=O)c1sc2nc(SCC#N)n(CCCN3CCCC3=O)c(=O)c2c1C`: the inhibition was 0%.

For `CC(C)Cn1c(N)c(C(=O)NCc2cccs2)c2nc3ccccc3nc21`, the inhibition is 1%.

Turning to `NCc1ccc(S(N)(=O)=O)cc1`, the inhibition was 2%.

Regarding `CCn1c(SCC(N)=O)nc2c1c(=O)n(C)c(=O)n2C`, the inhibition was 0%.

For the compound `Cn1c(=O)c2c(nc(NCC3CCCO3)n2C)n(C)c1=O` (stereo not drawn), the inhibition was 0%.

As for `CCOC(=O)CSc1nc2ccccc2n1CC(=O)N1CCN(c2ccccc2)CC1`, the inhibition was 0%.

With `O=C(NCCC1=CCCCC1)C1CCN(S(=O)(=O)c2cccc3cccnc23)CC1`, the inhibition is 19%.

Consider `CCOc1ccc(C2CC(c3cccc(C)c3)n3ncnc3N2)cc1` (stereo not drawn), for which the inhibition was 0%.

Take `CCC1Cc2c(nc3c4c(nc(N5CCOCC5)c(C#N)c24)NC(C)=N3)O1` (stereo not drawn): the inhibition was 0%.

Regarding `Cc1ccc(S(=O)(=O)C2(C(=O)Nc3nccs3)CC2)cc1`, the inhibition is 0%.

`Cn1c(=O)c2c(-c3ccccc3)n(CCCN3CCOCC3)cc2n(C)c1=O`: the inhibition is 0%.

With `O=C(CN(CCc1ccccc1)C(=O)CN1C(=O)COc2ccccc21)NCc1ccco1`, the inhibition is 10%.

On to `Cc1cccc(N2C(=O)CC(N3CCN(c4cccc(C(F)(F)F)c4)CC3)C2=O)c1` (stereo not drawn), for which the inhibition was 1%.

With `COc1ccc(-c2nc3cc(NC(=O)Cc4ccc(OC)c(OC)c4)ccc3o2)cc1`, the inhibition was 0%.

`CN1C(=O)C(O)(CC(=O)c2ccc3c(c2)OCO3)c2ccccc21` (stereo not drawn): the inhibition is 0%.

`COCCNc1nc(C(C)(C)C)nc2c1nnn2Cc1ccccc1Cl`: the inhibition is 0%.

In the case of `Cc1cc(=O)n(C)c(=O)n1CCCCCN1CCCC1`, the inhibition is 0%.

Take `COC(=O)c1sc(NC(=O)c2ccoc2C)nc1C`: the inhibition was 0%.

Turning to `Cc1ccc(Cn2nnc3c(=O)[nH]c(C4CCN(S(=O)(=O)c5ccc(F)cc5)CC4)nc32)cc1`, the inhibition is 3%.

As for `CCc1ccc(NC(=O)c2cccnc2)cc1`, the inhibition was 16%.

Take `CCC(=O)Oc1ccc2c(C)cc(=O)oc2c1C`: the inhibition is 2%.

Consider `N#CC1=C(N)N(c2ccccc2)C(c2ccccc2)C1(C#N)C#N` (stereo not drawn), for which the inhibition is 0%.

Take `CSC(=O)CC(=O)NC(=O)c1ccccc1`: the inhibition is 1%.

For the compound `CCn1c(=O)cc(SCC(=O)N2CCN(C3CCCCC3)CC2)c2ccccc21`, the inhibition is 2%.

Regarding `C=CCOC(=O)C1=C(C)NC(=O)NC1c1cn(-c2ccccc2)nc1-c1cccs1` (stereo not drawn), the inhibition is 4%.

On to `Nn1c(SCC(=O)Nc2ccc(S(=O)(=O)N3CCCC3)cc2)nnc1C(F)(F)F`, for which the inhibition is 0%.

As for `Cc1c(NC(=O)C2CCCCN2S(=O)(=O)c2ccc(Cl)cc2)c(=O)n(-c2ccccc2)n1C` (stereo not drawn), the inhibition was 0%.

On to `O=C(NC1CCCCC1)n1c(=O)oc2ccc(Cl)cc21`, for which the inhibition is 5%.

As for `Cc1cc(Br)ccc1NC(=O)CNC(=O)CSc1n[nH]c(N)n1`, the inhibition was 6%.

With `O=C(c1ccc(-c2cccc(C(F)(F)F)c2)o1)N1CCOCC1`, the inhibition was 0%.

In the case of `Cc1[nH]nc2c1C(C1CC=CCC1)C(C#N)=C(N)O2` (stereo not drawn), the inhibition was 3%.

In the case of `COc1ccc(N2CCN(C(=O)C(OC(C)=O)c3ccccc3)CC2)cc1` (stereo not drawn), the inhibition is 3%.

In the case of `Cc1ccc(S(=O)(=O)Cn2nnnc2CN(Cc2ccco2)CC2CCCO2)cc1` (stereo not drawn), the inhibition is 3%.

As for `CCOC(=O)CC(=O)CSc1[nH]c(=O)cc(C)c1C#N`, the inhibition was 8%.

`COC(=O)c1c(NC(=O)CSc2nnc(-c3cccnc3)n2Cc2ccco2)sc(C)c1C`: the inhibition is 0%.

With `COC(=O)c1cn(C(=O)c2ccc(Br)o2)c2ccccc12`, the inhibition was 0%.

On to `CCOC(=O)N1CCN(S(=O)(=O)c2cc(C)c(C)cc2C)CC1`, for which the inhibition was 0%.

For `Cc1ccc(-n2ncc3c(=O)[nH]c(SCC(=O)N4CCN(c5ccccc5)CC4)nc32)cc1`, the inhibition was 0%.

Consider `Cc1cc(C(=O)OCC(=O)N2c3ccccc3CC2C)c(C)o1` (stereo not drawn), for which the inhibition was 3%.

On to `CCN1CCN(c2cc3c(cc2F)c(=O)c(C(=O)O)cn3C2CC2)CC1`, for which the inhibition is 0%.

For `Cc1nn(S(=O)(=O)N2CCCCC2)c(C)c1Br`, the inhibition was 0%.

`COc1cccc(-c2nnc(NC(=O)Cc3cccs3)s2)c1`: the inhibition is 0%.

Regarding `CCOc1ccc(NC(=O)CSc2nc3cccnc3n2CC)cc1`, the inhibition is 0%.

For `CCCSc1nc(N)c(C#N)c(-c2ccc(C)cc2)c1C#N`, the inhibition is 2%.

For `Cc1ccc2cc(CN(Cc3ccc4c(c3)OCO4)Cc3nnnn3Cc3ccco3)c(=O)[nH]c2c1C`, the inhibition is 0%.

Consider `CCOC(=O)N1CCC(N2C(=O)c3ccccc3C2Nc2cccnc2)CC1` (stereo not drawn), for which the inhibition is 4%.

For the compound `Cc1cc(C)n(CC(=O)O)n1`, the inhibition is 0%.

Turning to `CCn1c(=O)cc(OCC(=O)Nc2nc(C)cs2)c2ccccc21`, the inhibition is 0%.

On to `COc1cccc(N(C(C)=O)c2nc(C)cc(C)c2C#N)c1`, for which the inhibition was 0%.

`COc1cccc(OCC(=O)Nc2ccccc2C(N)=O)c1`: the inhibition was 4%.

As for `Cc1ccc(Cn2c(NCCc3ccccc3)nc3c2c(=O)n(C)c(=O)n3C)cc1`, the inhibition was 4%.

Consider `CCOc1ccc2nc(S(N)(=O)=O)sc2c1`, for which the inhibition is 3%.

Consider `COc1cc(S(=O)(=O)N2CCC(N3CCCCC3)CC2)ccc1-n1cnnn1`, for which the inhibition is 3%.

Turning to `C1CCC(C(CC2CCCCN2)C2CCCCC2)CC1` (stereo not drawn), the inhibition is 3%.

For `CN(C)CCNc1oc(-c2ccccc2F)nc1C#N`, the inhibition was 1%.

`C[C@H]1C[C@@H]2[C@H]([C@@H](O)C[C@@]3(C)[C@H]2CC[C@]3(O)C(=O)CO)[C@@]2(C)C=CC(=O)C=C12`: the inhibition is 0%.

For `O=C(c1cnc2n(c1=O)CCS2)N1CCc2ccccc21`, the inhibition was 2%.

Consider `O=C(c1cccs1)N1CCc2ccccc21`, for which the inhibition was 0%.

As to `COC(=O)CSc1nnc(-c2cccs2)n1-c1ccc(Cl)cc1`, the inhibition was 4%.

Turning to `COc1cc(C(=O)Nc2cc(Cl)ccc2C)c(-n2cnnn2)cc1OC`, the inhibition is 9%.

As to `Cn1cccc1-c1cc(C(=O)O)[nH]n1`, the inhibition is 0%.
